A selection: hits, their analogues and other compounds. The true share with any hit is near 3.9%.
HIF-2a inh – inhibitors of HIF-2a. 786-0 RCC cells HIF-2a reporter, luciferase luminescence, overnight. inhibition, % at 18.8 µM. actives 0.72% (n = 360,000);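 active = inhibition of the luminescence signal of 40% or more relative to plate controls, in a single-dose primary screen at 18.75 µM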
aSyn 5UTR inh – MLPCN primary screen, SNCA 5' untranslated region. actives 0.82% (n = 300,000). AID 1813. alpha-synuclein 5'UTR reporter, inhibitor activity. inhibition, % (tested at 7.5 µM); in the data active = inhibition above about 60%;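 also: H4 neuroglioblastoma cells stably carrying SNCA 5'UTR luciferase fusion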
C8 TRAIL sens – caspase-8 TRAIL sensitization; actives 1% (n = 360,000); inhibition (viability loss, TRAIL sensitization), % at 10 µM; NB7+C8 cells + TRAIL, ATPlite viability luminescence;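 active = compounds causing at least 50% loss of cell viability in the single-dose screen, relative to plate controls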
HSP90 refold inh – inhibitors of HSP90 luciferase refolding in rabbit reticulocyte lysate; inhibition, % at 5.6 µM; actives 0.91% (n = 290,000); luciferase refolding luminescence, 3 h;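 active = inhibition above the screen-wide mean plus 3 SD, computed separately per campaign, cut at about 16% in these data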;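 also: inhibitors lower the luminescence because luciferase stays unfolded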
TWEAK-Fn14 inh – inhibitors of TWEAK-Fn14 interaction signaling; TWEAK-stimulated Fn14 reporter cells, luciferase luminescence, 8 h; inhibition, % at 10 µM; actives 2% (n = 360,000); AID 1159606; in the data active = inhibition above about 50%
TROY signal inh – TROY signaling inhibition; inhibition, % at 10 µM; actives 0.98% (n = 360,000); Q293 LMP1-TROYcd NF-kB luciferase reporter, 4 h;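 active = compounds whose plate-normalised and pattern-corrected inhibition of the luciferase reporter signal at the single screening dose is 50% or more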
Numbers stand for hits; . = inactive; / = no result shown; ! = not confirmed by another sample.

SMILES	HIF-2a inh	aSyn 5UTR inh	C8 TRAIL sens	HSP90 refold inh	TWEAK-Fn14 inh	TROY signal inh
Cc1ccc2nc(SCC(=O)Nc3cc(C(F)(F)F)ccc3N3CCOCC3)[nH]c2c1	.	95.8	.	.	.	.
O=c1oc2ccccc2cc1-c1csc(Nc2nc3c(F)cccc3s2)n1	.	.	53.3	.	.	.
c1ccc2c(-c3cccc4nccn34)cncc2c1	.	/	.	/	52	.
CC(=O)NC(c1ccccc1)c1nc(-c2ccccc2)cs1 (stereo not drawn)	.	/	.	/	.	.
O=C(CSc1nnc(Nc2ccccc2)s1)Nc1cccc(S(=O)(=O)N2CCCCC2)c1	.	.	.	.	51	.
CCCNC(=O)C1(C)CCCN(Cc2ccc3c(c2)OCO3)C1 (stereo not drawn)	.	/	.	/	.	.
Cc1ccc(S(=O)(=O)NC(CC(C)C)C(=O)Oc2ccc3c4c(c(=O)oc3c2)CCC4)cc1 (stereo not drawn)	.	.	.	.	.	68.5
CC(C)(C)C(c1nc2ccccc2[nH]1)n1c(-c2cc(Cl)cc(Cl)c2)nc2ccccc21 (stereo not drawn)	.	/	.	/	/	/
CC1=NN(C(N)=S)C(=O)C1N=Nc1cccc(C)c1 (stereo not drawn)	.	.	.	.	.	.
O=C(CN1C(=O)COc2ccc(Cl)cc21)Nc1nccs1	.	/	.	/	.	.
COc1ccc(CCNc2cc(N3CCN(C(=O)c4ccc(C)cc4)CC3)ccc2[N+](=O)[O-])cc1OC	/	.	/	.	/	/
Cc1cc(C)cc(NC(=O)CN2CCC(NC(=O)c3cccc(F)c3)CC2)c1	.	.	.	.	.	.
O=C1NC(=S)N/C1=C/c1cccc([N+](=O)[O-])c1	.	.	.	.	.	.
O=C1Nc2ccccc2-c2nnnn2C1N1CCC(Cc2ccccc2)CC1 (stereo not drawn)	.	/	.	/	/	/
CCOCC(=O)Nc1nc2ccc(C)cc2s1	.	.	.	.	.	.
O=C(Nc1ccccc1Cc1ccccc1)c1ccccc1NS(=O)(=O)c1ccc(Cl)s1	.	.	.	.	57.5	68.5
Cc1cc(C)cc(Cn2ncc(Cl)c(Cl)c2=O)c1	/	.	/	.	/	/
S=C(NCCC(c1ccccc1)c1ccccc1)Nc1ccccc1Cl	.	.	.	.	.	.
COc1ccccc1NS(=O)(=O)c1cccc(NC(=O)c2ccc3ccccc3n2)c1	.	.	.	.	69	.
CN(C)c1ccc(C=c2c3ccccc3n3c2cc(-c2ccc(Cl)cc2)[n+]3C)cc1	.	/	.	/	54	62
COc1cccc(NC(=O)c2cc(-c3ccccn3)nc3ccccc23)c1	.	/	.	/	.	.
O=C(Nc1ccc(Cl)cc1)c1nc[nH]c1C(=O)NCCCCNC(=O)c1[nH]cnc1C(=O)Nc1ccc(Cl)cc1	.	/	.	/	.	.
CC(C)Cn1c(-c2ccc(F)cc2)n[nH]c1=S	.	.	.	.	65	/
Cc1nn(-c2nc3ccccc3s2)c(C)c1Oc1ccccc1O	.	.	.	.	.	62
CCCC(=O)Nc1ccc(C(=O)N/N=C/c2ccc([N+](=O)[O-])o2)cc1	.	111	.	.	.	.
SMILES	HIF-2a inh	aSyn 5UTR inh	C8 TRAIL sens	HSP90 refold inh	TWEAK-Fn14 inh	TROY signal inh
CC(=C/c1ccccc1)/C=N/NC(=O)c1nnn(-c2nonc2N)c1CN1CCC(C)CC1	.	.	.	.	.	.
O=C(Nc1nc(-c2ccncc2)cs1)c1ccco1	.	.	.	.	.	.
O=C(/C(=C(\O)c1ccccc1)c1nc2ccccc2[nH]1)c1ccccc1	.	.	.	.	.	.
CC1(C(=O)NS(=O)(=O)c2cccc(OC(F)F)c2)CCN1C(=O)CC(c1ccccc1)c1ccccc1 (stereo not drawn)	.	/	.	/	.	.
Cn1c(=O)[nH]c2nnc(-c3ccc(Cl)c(Cl)c3)nc2c1=O	.	.	.	.	57	.
CC(C)C[C@H]1CN(CCCC[C@@H]2CNC(=O)C(=O)N2CCc2ccccc2)C(=O)C(=O)N1CCC1CCCCC1	.	/	.	/	.	.
COc1cccc(C2CC(OCCF)=CC(=O)O2)c1 (stereo not drawn)	.	/	.	/	/	/
O=C(COC(=O)c1ccc(O)cc1)Nc1cc(S(=O)(=O)N2CCOCC2)ccc1Cl	.	/	.	/	.	.
Cc1ccc(S(=O)(=O)N2CCCCC2)cc1NS(=O)(=O)c1ccccc1F	.	/	.	/	.	.
Cc1ccc2cc(CN(CC3CCCO3)C(=S)Nc3ccccc3)c(=O)[nH]c2c1C (stereo not drawn)	.	72.3	.	.	.	.
C/C(=N\NC(=O)c1cc(C2CC2)nc2ccccc12)c1ccc(O)cc1O	.	73.7	.	.	.	.
Fc1ccccc1N=C1NN=C(c2ccccc2)CS1	.	.	.	.	67	.
Cc1ccc(NC(=O)c2cccnc2)cc1S(=O)(=O)N1CCOCC1	.	.	.	/	.	.
O=C(N/N=C/c1c[nH]c2ccccc12)c1ccc2c(c1)OCCO2	.	.	75.8	.	.	.
CCOc1ccc(NS(=O)(=O)c2cc(C(=O)N3CCN(C(C)=O)CC3)ccc2Cl)cc1	.	.	.	.	88.9	.
COc1ccc(C(=O)Nc2ccc(S(=O)(=O)N3CCc4ccccc43)cc2)cc1	.	.	.	.	80.1	.
CN1CN=C(NS(=O)(=O)c2ccc([N+](=O)[O-])cc2)NC1	.	.	.	.	55	.
Cc1nn(Cc2ccc(Cl)cc2Cl)c(C)c1NC(=O)c1nn(C)cc1Cl	.	.	.	.	.	.
Cc1cc(C(=O)COC(=O)c2cc(O)c3ccccc3c2O)c(C)n1CC1CCCO1 (stereo not drawn)	.	/	.	.	79.0	.
CCOc1ccc2nc(NC(=O)c3ccc(OCC4CCCO4)cc3)sc2c1 (stereo not drawn)	.	.	.	.	62	.
CCC(c1nnnn1-c1c(C)cccc1C)N1CCN(c2ccccn2)CC1 (stereo not drawn)	.	/	.	/	.	.
O=C(C1CCCCC1)N1CCN=C1SCc1cccc([N+](=O)[O-])c1	.	.	.	.	53.6	.
COc1ccc(C(=O)Cc2ccccc2C(=O)O)cc1	.	/	.	/	.	.
O=C(N/N=C/c1ccc(OCc2ccc(F)cc2)cc1)c1ccccc1	.	.	.	.	.	.
COc1cccc(-c2cc(C(=O)Nn3cnnc3)c3ccccc3n2)c1	.	.	52.4	.	.	.
CCN(CC)S(=O)(=O)c1cccc2cc(C(=O)O)c(O)cc12	.	.	.	.	79	/
O=C(Cc1cccs1)Nc1nc2c(ccc3ccccc32)s1	.	.	.	.	50	.
O=C1C=C(Nc2ccccc2)c2ccccc2C1=O	.	.	.	17	.	.
COCCNC(=O)c1cc(-c2ccncc2)nc2ccc(S(=O)(=O)N3CCOCC3)cc12	.	.	.	.	.	64.5
CC(=O)O[C@@H]1C[C@H](c2ccccc2)OC(=O)CCCCC1=O	.	/	.	/	.	.

Assay outcomes: PubChem BioAssay, several laboratories
